Measured values reported in PubChem BioAssay AID504832 (National Center for Advancing Translational Sciences (NCATS), 2011).
Hit rate of the full screen: of about 310,000 compounds, about 18,000 (5.8%) were called active. A call without a number means that no potency is given here. Inconclusive results (about 22%) are left out. This excerpt belongs to a sample that is enriched for actives. Values without a mark were called inactive. Calls come from the whole dose curve; as a rule, active = well fitted inhibition curve with a large enough effect; inconclusive = small, poorly fitted or top-dose-only effect, or another doubt; inactive = no such curve, though single readings can be large or run the other way.

Assay: Primary qHTS for delayed death inhibitors of the malarial parasite plastid, 48 hour incubation
Conditions: P. falciparum luciferase growth in erythrocytes; series mostly up to 28.7 µM
From the text: The goal of this screen is to discover new antimalarial compounds that act by inhibiting the development of the apicoplast in the malarial parasite Plasmodium falciparum. The biochemical processes that make this organelle essential for erythrocytic stage parasites are not well understood. However, antibiotics such as azithromycin and tetracycline, which target the apicoplast translational machinery, have a potent antimalarial effect.
We have developed a cell-based assay that measures parasite growth based on the expression of an integrated copy of a firefly luciferase reporter. To detect small molecules that cause this "delayed death" phenotype, erythrocytes infected with the luciferase-expressing parasites were incubated with compounds for either one or two generations, corresponding to 48 and 96 hours, respectively. Compounds that inhibit parasite growth in the second generation, but not the first, should be enriched in antimalarials that target the apicoplast. Growth inhibition is detected by a decrease in luciferase activity.
Assay Provider: David Fidock and Eric Ekland, Columbia University
Keywords: NIH Roadmap, MLPCN, MLI, MLSMR, qHTS, NCGC, qHTS, malaria, luciferase, viability
Four microliters of culture medium (RPMI 1640 with 0.5% w/v Albumax (GIBCO), 24 mM sodium bicarbonate and 10 ug/mL gentamycin) were dispensed by a Multi-drop Combi into white solid 1536-well plates (Grenier) and 23 nL compound was added by a pin tool. Four microliters of infected erythrocytes (2% hematocrit, 0.1% parasitemia final concentration) in culture medium were dispensed and the plates incubated for 48 hours at 37 C in 5% CO2. Two microliters of luciferase detection reagent was added and luminescence was detected by a ViewLux (PerkinElmer) reader.
Potency is the fitted concentration of half-maximal effect.

Row | Compound | Potency | activity change, negative = inhibition
1 | O=C(NCc1ccc2c(c1)OCO2)C1CCCN(S(=O)(=O)c2cccs2)C1 (stereo not drawn) | 9.28 µM (active) | –
2 | Cc1[nH]c(C)c(S(=O)(=O)N2CCN(c3cccc(C(F)(F)F)c3)CC2)c1C(=O)N1CCCC1 | inactive | –
3 | O=C(Cc1c(O)c2ccccc2[nH]c1=O)NCc1ccccc1 | inactive | –
4 | COc1ccc(CCN(C)CCN2C(=O)c3ccccc3C2=O)cc1OC | inactive | –
5 | CCCn1c(N)c(C(=O)CSc2nc3ccccc3c(=O)n2-c2ccc(OC)cc2)c(=O)[nH]c1=O | inactive | –
6 | Cc1cccc(C)c1NC(=S)N1CCCCCC1 | inactive | –
7 | CCOc1cc(C(C(=O)NCC2CCCO2)N(C(=O)Cn2nnc3ccccc32)c2cccc(OC)c2)ccc1O (stereo not drawn) | inactive | –
8 | O=C(Nc1ncccc1O)c1ccc(S(=O)(=O)N2CCCCCC2)cc1 | 4.15 µM (active) | –
9 | NC1=NC[C@@H](Cc2ccc(O)cc2)N1CC1CCCCC1 | 6.57 µM (active) | –
10 | O=c1c2ccccc2ncn1/N=C/c1ccccc1 | inactive | –
11 | CCC(C)C(NC(=O)C1CCC(=O)N1C(=O)OCc1ccccc1)C(=O)NC(C(=O)N1CCCC1C(N)=O)C(C)CC (stereo not drawn) | inactive | –
12 | COc1ccc(C(=O)CN2C(=O)NC3(CCc4ccccc43)C2=O)c(OC)c1 (stereo not drawn) | inactive | –
13 | COc1ccc(S(=O)(=O)N2CCCCC2)cc1Br | inactive | –
14 | COC(=O)c1c(C)[nH]c(C(=O)NCCc2ccc(S(N)(=O)=O)cc2)c1C | inactive | –
15 | Cc1cccc(N(Cc2ccccc2)C(=O)c2cc(S(=O)(=O)N3CCOCC3)ccc2F)c1 | 11.7 µM (active) | –
16 | O=C(NCc1cccs1)C1CCN(S(=O)(=O)c2ccc(Cl)cc2)CC1 | 1.85 µM (active) | –
17 | Cc1ccc(NC(=O)Cc2nnc(SCC(=O)Nc3nncs3)n2C)cc1 | inactive | –
18 | COc1ccc(-c2n[nH]c(C)c2-c2ccc(OC)c(OC)c2)c(O)c1 | 13.1 µM (active) | –
19 | COc1ccc(Cc2cc(-c3ccc(F)cc3)n[nH]c2=O)cc1 | inactive | –
20 | Cc1ccc(-n2c(-c3ccc(Cl)cc3)n[nH]c2=S)cc1 | inactive | –
21 | COc1cc(CO)ccc1OCC(=O)Nc1cccc2ccccc12 | inactive | –
22 | CCCCOC(=O)c1[nH]c(C)c(C(=O)OC)c1C | inactive | –
23 | CCNC(=O)NC(=O)C(C)OC(=O)c1cc(S(=O)(=O)N2CCCCCC2)ccc1OC (stereo not drawn) | inactive | –
24 | CC(C)CCNC(=O)C1CCCN(S(=O)(=O)c2ccc(F)cc2)C1 (stereo not drawn) | inactive | –
25 | O=c1c2cc3c(=O)n(CC4CCCO4)c(=O)c3cc2c(=O)n1CC1CCCO1 (stereo not drawn) | inactive | –
26 | O=C(Nc1cccc(F)c1)c1ccc(S(=O)(=O)N2CCCC2)cc1 | inactive | –

Row | Compound | Potency | activity change, negative = inhibition
27 | CCN(CC(=O)Nc1c(F)cccc1F)C(=O)CN1c2cccc3cccc(c23)S1(=O)=O | inactive | –
28 | Cc1ccc(S(=O)(=O)NCC(=O)N(CC(=O)NCC2CCCO2)c2cccc(F)c2)cc1 (stereo not drawn) | inactive | –
29 | O=S(=O)(NC1CC2CCC1C2)c1ccc(Cl)cc1 (stereo not drawn) | inactive | –
30 | CCC1C(=O)NCCN1C(=O)c1ccc2nc(Cc3ccc(OC)cc3)oc2c1 (stereo not drawn) | inactive | –
31 | CCC1=C(OC(=O)N(CC)CC)N2C(=O)OC(=NCCc3c[nH]c4ccccc34)[C@]2(C)[C@H]2C1=CC[C@H]1C(=O)N(CC)C(=O)[C@H]12 | 9.28 µM (active) | –
32 | OCC1(Cc2ccccc2)CCN(Cc2cc3ccccc3o2)CC1 | inactive | –
33 | O=C(c1ccncc1)N1CCN(S(=O)(=O)c2cccc([N+](=O)[O-])c2)CC1 | inactive | –
34 | O=c1oc2ccc(C#CC3(O)CCCCC3)cc2cc1-n1cc(-c2ccsc2)nn1 | inactive | –
35 | Cc1ccc(C)c(NC(=O)COC(=O)CSc2ccccc2)c1 | inactive | –
36 | CCCCC1(C(=O)OCC)NC(c2ccc(O)cc2)C2C(=O)N(c3ccccc3)C(=O)C21 (stereo not drawn) | inactive | –
37 | O=C(CSc1nnc(-c2cccs2)n1-c1ccccc1)N1CCN(C(=O)c2ccco2)CC1 | inactive | –
38 | CCN(C(=O)COC(=O)c1c(C)nn(-c2ccccc2)c1Cl)c1c(N)n(Cc2ccccc2)c(=O)[nH]c1=O | 10.4 µM (active) | –
39 | Cc1cccc(C)c1NC(=O)N1CC(C)OC(C)C1 (stereo not drawn) | inactive | –
40 | Cc1ccc(-c2ccnc3[nH]n(-c4ccccc4)c(=O)c23)cc1 | inactive | –
41 | C/C(=N\NC(=O)c1cc(-c2ccc(O)cc2)nc2ccccc12)c1cccnc1 | inactive | –
42 | CC(C)[C@@H]1COC(c2cccc(C3=N[C@H](C(C)C)CO3)c2)=N1 | inactive | –
43 | CCOC(=O)c1cnc2ccc(F)cc2c1Nc1ccc2c(c1)OCCO2 | 9.28 µM (active) | –
44 | O=C(c1cc2ccccc2o1)N1CCN(S(=O)(=O)c2ccc(Cl)s2)CC1 | 11.7 µM (active) | –
45 | C#CCOCCOCCOCCNc1nc(N2CCN(C(=O)[C@H](C(C)C)n3cc(CCO)nn3)CC2)nc(N2CCN(C(=O)[C@H](C(C)C)n3cc(CCO)nn3)CC2)n1 | inactive | –
46 | COc1ccc(/C(C)=N/NC(=O)c2ccc3nc[nH]c3c2)cc1 | inactive | –
47 | CCOc1ccc(S(=O)(=O)N2CCCC(C(=O)N3CCC(C(N)=O)CC3)C2)cc1Cl (stereo not drawn) | inactive | –
48 | CCOc1ccc(S(=O)(=O)N2CCC(C(=O)NCC(=O)Nc3cccc(Cl)c3C)CC2)cc1 | inactive | –
49 | Cc1cccc(NC(=O)c2sc3nc4c(c(-c5ccco5)c3c2N)CCC4)c1 | 2.08 µM (active) | –
50 | Oc1ccc(N=Cc2c(O)ccc3ccccc23)cc1 | 9.28 µM (active) | –
51 | COc1ccc(C2(C)ON(c3ccccc3C(F)(F)F)C2=O)cc1 (stereo not drawn) | 6.57 µM (active) | –
52 | CN1CCN(C(CNS(=O)(=O)c2cccs2)c2cccnc2)CC1 (stereo not drawn) | inactive | –

Row | Compound | Potency | activity change, negative = inhibition
53 | CC1CCN(S(=O)(=O)c2ccc(S(=O)(=O)NCc3ccco3)cc2)CC1 | inactive | –
54 | COc1ccc(-n2c(SCC(=O)OC(C)C)nnc2-c2ccccn2)cc1 | inactive | –
55 | CCCSc1nc(NCc2ccco2)c2c3c(sc2n1)COC(C)(CC)C3 (stereo not drawn) | 9.28 µM (active) | –
56 | Cc1nn(-c2ccccc2)c(C)c1C(=O)OCC(=O)NC(=O)NC1CCCCC1 | inactive | –
57 | C=CCNC(=O)c1csc(-c2ccccc2)n1 | inactive | –
58 | Cc1csc(SCC(=O)N(c2ccccc2)C(C)C)n1 | 10.4 µM (active) | –
59 | COc1ccc(OC)c(NC(=O)CCN2CCC(C)CC2)c1 | inactive | –
60 | CCOCCn1c(C(C)C)nc2ccccc21 | inactive | –
61 | CCOc1ccc2[nH]c(=O)c(C(c3nnnn3CCOC)N3CCOCC3)cc2c1 (stereo not drawn) | inactive | –
62 | Cc1oc2c(c1C(=O)N1CCOCC1)C(=O)c1ccccc1C2=O | 4.15 µM (active) | –
63 | CN(CC(=O)NNC(=O)CNC(=O)c1ccccc1Cl)S(=O)(=O)c1ccc(Cl)cc1 | inactive | –
64 | CN(CC(=O)NCc1ccc(Cl)cc1)S(=O)(=O)c1cccs1 | inactive | –
65 | Cc1ccc(NC(=O)OCCNC(=O)c2ccncc2)cc1 | inactive | –
66 | CCOC(=O)N1CCN(CCC(=O)Nc2cc(OC)ccc2OC)CC1 | inactive | –
67 | Cc1ccc(C)n1C(Cc1ccccc1)C(=O)O (stereo not drawn) | inactive | –
68 | COc1cc(NS(=O)(=O)c2ccc(NC(=S)NC(=O)c3ccc(Br)cc3)cc2)ncn1 | inactive | –
69 | O=C(NC(Cc1ccccc1)C(=O)N1CCCC(C(F)(F)F)C1)c1ccccc1 (stereo not drawn) | inactive | –
70 | Cc1cc(OCC(=O)N(C)c2c(N)n(Cc3ccccc3)c(=O)[nH]c2=O)c(C(C)C)cc1Cl | inactive | –
71 | COc1ccc(Cl)cc1NC(=O)COc1ccc2c(c1)OCO2 | inactive | –
72 | C=CC[n+]1c(-c2ccc(C)cc2)csc1NNC(=O)Nc1ccccc1 | 11.7 µM (active) | –
73 | COc1ccc(CCNC(=O)CN(C)S(=O)(=O)c2ccc3nc(C)sc3c2)cc1OC | inactive | –
74 | COc1ccc(CCNC(=O)C2CCCN(S(=O)(=O)c3ccc(OC)cc3)C2)cc1 (stereo not drawn) | 9.28 µM (active) | –
75 | COc1cc(NS(=O)(=O)c2ccccc2)ccc1-n1nc(C)cc1C | inactive | –
76 | Cc1ccc(OC(=O)c2cncc(Br)c2)c(C)c1 | inactive | –
77 | NS(=O)(=O)c1ccc(NC(=S)N2CCCC2)cc1 | inactive | –
78 | Cc1cc(C)c(NC(=O)C[N+](C)(C)CC(O)COc2cccc3ccccc23)c(C)c1 (stereo not drawn) | 5.22 µM (active) | –

Row | Compound | Potency | activity change, negative = inhibition
79 | CCOC(=O)c1ccc(NC(=O)c2nc[nH]c2C(=O)N[C@@H](CCCCNC(=O)OC(C)(C)C)C(=O)OC(C)(C)C)cc1 | 6.57 µM (active) | –
80 | Cc1ccc(C(CC(=O)O)Nc2nc(N3CCCCC3)nc(N3CCCCC3)n2)cc1 (stereo not drawn) | inactive | –
81 | Cc1ccc(C)c(NC(=S)NCC(c2cccnc2)N2CCOCC2)c1 (stereo not drawn) | inactive | –
82 | O=C(CN1CCN(S(=O)(=O)c2ccc(F)cc2)CC1)NC1CC1 | inactive | –
83 | COCCNc1ncnc2c1nc1n2CCCC1 | inactive | –
84 | O=C(NC(=S)Nc1ccc(Cl)c(C(=O)O)c1)c1cncc(Br)c1 | inactive | –
85 | CCN(CC)C(=O)COc1coc(CN2CCN(Cc3ccccc3)CC2)cc1=O | inactive | –
86 | O=C1c2ccccc2S(=O)(=O)N1Cc1c(F)cccc1Cl | inactive | –
87 | C/C(CC(=O)Nc1ccc(N(C)C)cc1)=N\NC(=O)c1ccccc1F | inactive | –
88 | COC(=O)C1(C)NC(c2ccc(F)cc2)C2C(=O)N(c3ccccc3)C(=O)C21 (stereo not drawn) | inactive | –
89 | CCOc1ccc(NC(=O)c2cccc3c2C(=O)N(CC2CCCO2)C3)cc1 (stereo not drawn) | inactive | –
90 | COc1ccc(OC)c(NC(=O)Cc2cccs2)c1 | inactive | –
91 | O=C(NC(=O)c1ccccc1)Nc1ccccc1O | – | -2.78% [at 0.00184 µM]
92 | O=C(NCC(=O)N1CCCCCCC1)c1ccccc1Cl | inactive | –
93 | COc1ccc(C)cc1NC(=O)CSc1nnc2ccc(-c3ccccn3)nn12 | inactive | –
94 | Nc1cccc(CCc2nc3ccccc3[nH]2)c1 | inactive | –
95 | CCOC(=O)N1CCN(S(=O)(=O)c2ccc(OC)cc2)CC1 | inactive | –
96 | COc1cc(OC)cc(C(=O)NCC(=O)N2CCCCCCC2)c1 | inactive | –
97 | Cc1ccc(C(=O)NCCc2nnc(SCC(=O)Nc3cccc(C(=O)O)c3)n2C)cc1 | inactive | –
98 | CCOC(=O)c1c(-c2ccccc2)oc2ccc(OCC(=O)NN)cc12 | inactive | –
99 | COc1ccc(CN(C)C(=O)Cc2c[nH]c3ccccc23)c(OC)c1OC | – | 13.9% [at 0.00184 µM]
100 | CCn1c(SCC(=O)NC2CC2)nnc1-c1ccncc1 | inactive | –
101 | CN1CCc2c(sc3c2c(NCc2ccco2)nc2nnnn23)C1 | inactive | –
102 | CCCCNC(=O)C1CCCN(S(=O)(=O)c2ccc(S(=O)(=O)NCC(C)C)cc2)C1 (stereo not drawn) | inactive | –
103 | CS(=O)(=O)N(CC(=O)N1CCCCCC1)c1cccc(Cl)c1Cl | inactive | –
